These results are taken from ChEMBL document CHEMBL4296182, “CO-ADD screening of NIH NCI Diversity Set V”.

For some of these results: Measured potencies and affinities stand elsewhere.

In one assay the test system is Escherichia coli. Description: Antibacterial activity against Escherichia coli ATCC 25922 (CO-ADD:GN_001); MIC in CAMBH media using NBS plates, by Resazurin F(560/590). The assay is classed as functional. As to conditions: Concentration 20 uM, ASSAY_TEST Inhibition of Bacterial Growth, detection method Resazurin, Fluorescence (ex560/em590), MEDIA CAMHB, plate type 384well, CORNING #3640, time 18 hr.
On to `Cc1ccc(NC(=O)N2CCCCC2)cc1NC(=O)N1CCCCC1`, for which the Inhibition was 3.01%.
Take `Nc1nc(N)nc(-c2ccccc2-c2nc(N)nc(N)n2)n1`: the Inhibition is recorded as -2.58%.
As to `O=C(O)CCC(=O)OCCN(Cc1ccc(Oc2ccc([N+](=O)[O-])cc2)cc1)C(=O)C(Cl)Cl`, the Inhibition was -4.03%.
For the compound `COC1OC(CO)C(N=C(C)C)C1O` (stereo not given), the Inhibition turned out to be 0.14%.
Same read-out and setting: then `COc1cccc(/C=C2\CCc3ccccc3C2=O)c1`, with 8.53%; and `O/N=C(/c1ccccc1)c1ccc2c3c(cccc13)CC2`, with 6.08%.
Still for that read-out and setting: then `Cc1nc(C(N)=O)nc2ccccc12`, with 6.82%.

A further assay deals with Klebsiella pneumoniae. As to conditions: Concentration 20 uM; ASSAY_TEST Inhibition of Bacterial Growth; detection method Absorption (OD600); MEDIA CAMHB; plate type 384well; NBS; CORNING #3640; time 18 hr.
As for `CCOC(=O)N1C/C(=C\c2ccccc2)C(=O)/C(=C/c2ccccc2)C1`, the Inhibition is listed as 12.83%.
For the compound `O=C(Nc1ccc(Br)cc1)Nc1ccccc1Cl`, the Inhibition was found to be 5.62%.
Regarding `N#C/C(=C\c1ccc(C#N)cc1)C(=O)c1ccccc1`, the Inhibition is 15.1%.
In the case of `Nc1ccc(-c2nc3nc(N)nc(N)c3nc2-c2ccc(N)cc2)cc1`, the Inhibition came out at 5.53%.
Same read-out and setting: then `Cc1cc(=O)oc2cc(OS(C)(=O)=O)ccc12`, with 7.19%; and `Nc1ccc(OC(=O)Nc2ccc(O)cc2)cc1`, with 2.2%; and `CCOC(=O)/C(C#N)=C/c1cccc(C)c1`, with 6.23%.
As for `Cc1nc(S)nc(O)c1CCC1OCCO1`, the Inhibition was -2.98%.
On the same count and under the same terms, then `N#CC1C(=O)NC(=O)C(C#N)C12CCCC(C(F)(F)F)C2` (stereo not given), with 4.19%.
On the same count and under the same terms, then `O=C1c2cc([N+](=O)[O-])ccc2-c2cc(Br)c(NC(=NO)C(F)(F)F)cc21`, with 6.86%.
Take `O=C(Nc1ccc(F)cc1)OCCOc1ccc(Br)cc1`: the Inhibition stood at 0.6%.
On to `O=C(O)CCC1(c2ccccc2)NC(=O)NC1=O` (stereo not given), for which the Inhibition is given as 2.37%.
As to `CCOC(=O)c1c(C)nc(C)c(C(=O)OCC)c1-c1ccc(OC)cc1`, the Inhibition came out at 2.6%.
For the compound `O=C(Nc1ccc2ccccc2c1)c1cccc(F)c1`, the Inhibition was found to be 2.58%.
On the same count and under the same terms, then `CCOC(=O)c1c(N)ssc1=S`, with 23.27%.
On the same count and under the same terms, in the case of `O=C(Nc1ccc(C2=NCCCN2)cc1)Nc1ccc(C2=NCCCN2)cc1` it was 24.63%; in that of `CCOC(=O)/C=C/c1ccc(C(=O)OCC)[nH]1`, 8.24%; in that of `CCOC(=O)c1nc(SC)n(C)c1C(=O)OCC`, 2.22%.
With `c1ccc(CSc2nc3c[nH]cnc-3n2)cc1`, the Inhibition stood at 8.84%.
Same read-out and setting: in the case of `CNC1(C(N)=O)CCNCC1` it was 15.69%; in that of `O=c1[nH]nc(-c2cc(-c3ccccc3)nc3ccccc23)o1`, 4.91%.
As for `CC(C)(C)c1ccc(OC(=O)c2ccccc2)cc1`, the Inhibition was 8.33%.
As to `NC(=O)c1cc(Br)cc(C2CCCCC2)c1O`, the Inhibition is given as 15.38%.
The same measure, in the same setting: in the case of `CC(=O)NS(=O)(=O)c1ccc2sc(C)nc2c1` it was 5.23%.
Consider `CCNc1ccccc1C(=O)O`, for which the Inhibition is recorded as 16.83%.
The same measure, in the same setting: in the case of `CN(C)c1ccc(/C=C2/C=C(c3ccc4c(c3)CCCC4)OC2=O)cc1` it was 6.65%; in that of `CSc1cccc(NC(=O)Nc2ccccc2C(N)=O)c1`, 12.71%.
On the same count and under the same terms, in the case of `CCn1c2ccccc2nc2cc3c(cc21)c(Cl)c(=O)c1ccccc13` it was 12.19%; in that of `Cc1ccc(NC(=S)NC(=O)c2ccccc2)cc1NC(=S)NC(=O)c1ccccc1`, 3.93%.
Same read-out and setting: in the case of `CN1N=C/C(=C/NC(N)=O)C1=O` it was 2.78%.
Regarding `O=C(Nc1ccc(Cl)c(Cl)c1)Nc1ccccc1O`, the Inhibition is recorded as 5.08%.
Same read-out and setting: in the case of `CC(=O)OCC1OC(COC(C)=O)(c2ccc(C)cc2)C(OC(C)=O)C1OC(C)=O` (stereo not given) it was 10.58%; in that of `Cc1ccc(NC(=O)N2CCCCC2)cc1NC(=O)N1CCCCC1`, 16.93%; in that of `Nc1nc(N)nc(-c2ccccc2-c2nc(N)nc(N)n2)n1`, 13.54%.
With `O=C(O)CCC(=O)OCCN(Cc1ccc(Oc2ccc([N+](=O)[O-])cc2)cc1)C(=O)C(Cl)Cl`, the Inhibition came to 4.09%.
Same read-out and setting: then `COC1OC(CO)C(N=C(C)C)C1O` (stereo not given), with 2.78%; and `COc1cccc(/C=C2\CCc3ccccc3C2=O)c1`, with 8.43%; and `O/N=C(/c1ccccc1)c1ccc2c3c(cccc13)CC2`, with 9.85%.
Still for that read-out and setting: in the case of `Cc1nc(C(N)=O)nc2ccccc12` it was 15.63%.

Another assay relates to Candida albicans. The conditions noted are these: 20 µM.
Take `CCOC(=O)N1C/C(=C\c2ccccc2)C(=O)/C(=C/c2ccccc2)C1`: the Inhibition is 6.37%.
For `O=C(Nc1ccc(Br)cc1)Nc1ccccc1Cl`, the Inhibition turned out to be 1.52%.
The same measure, in the same setting: in the case of `N#C/C(=C\c1ccc(C#N)cc1)C(=O)c1ccccc1` it was 8.77%.
Take `Nc1ccc(-c2nc3nc(N)nc(N)c3nc2-c2ccc(N)cc2)cc1`: the Inhibition is 0.39%.
On to `Cc1cc(=O)oc2cc(OS(C)(=O)=O)ccc12`, for which the Inhibition is 0.46%.
Regarding `Nc1ccc(OC(=O)Nc2ccc(O)cc2)cc1`, the Inhibition was -2.4%.
Take `CCOC(=O)/C(C#N)=C/c1cccc(C)c1`: the Inhibition is 19.3%.
For `Cc1nc(S)nc(O)c1CCC1OCCO1`, the Inhibition was -0.82%.
Turning to `N#CC1C(=O)NC(=O)C(C#N)C12CCCC(C(F)(F)F)C2` (stereo not given), the Inhibition was found to be 1.89%.
The same measure, in the same setting: in the case of `O=C1c2cc([N+](=O)[O-])ccc2-c2cc(Br)c(NC(=NO)C(F)(F)F)cc21` it was -4.85%.
On the same count and under the same terms, in the case of `O=C(Nc1ccc(F)cc1)OCCOc1ccc(Br)cc1` it was 2.88%; in that of `O=C(O)CCC1(c2ccccc2)NC(=O)NC1=O` (stereo not given), -1.18%.
Same read-out and setting: then `CCOC(=O)c1c(C)nc(C)c(C(=O)OCC)c1-c1ccc(OC)cc1`, with 6.74%; and `O=C(Nc1ccc2ccccc2c1)c1cccc(F)c1`, with 9.01%; and `CCOC(=O)c1c(N)ssc1=S`, with 10.5%.
With `O=C(Nc1ccc(C2=NCCCN2)cc1)Nc1ccc(C2=NCCCN2)cc1`, the Inhibition came out at 1.67%.
Regarding `CCOC(=O)/C=C/c1ccc(C(=O)OCC)[nH]1`, the Inhibition came to 7.12%.
With `CCOC(=O)c1nc(SC)n(C)c1C(=O)OCC`, the Inhibition was found to be 0.39%.
On to `c1ccc(CSc2nc3c[nH]cnc-3n2)cc1`, for which the Inhibition came to 0.41%.
On the same count and under the same terms, then `CNC1(C(N)=O)CCNCC1`, with -0.33%.
Regarding `O=c1[nH]nc(-c2cc(-c3ccccc3)nc3ccccc23)o1`, the Inhibition came to 0.17%.
Regarding `CC(C)(C)c1ccc(OC(=O)c2ccccc2)cc1`, the Inhibition is 9.75%.
On the same count and under the same terms, in the case of `NC(=O)c1cc(Br)cc(C2CCCCC2)c1O` it was 2.63%.
On the same count and under the same terms, then `CC(=O)NS(=O)(=O)c1ccc2sc(C)nc2c1`, with 3.43%; and `CCNc1ccccc1C(=O)O`, with 5.51%.
Regarding `CN(C)c1ccc(/C=C2/C=C(c3ccc4c(c3)CCCC4)OC2=O)cc1`, the Inhibition was found to be 4.35%.
As to `CSc1cccc(NC(=O)Nc2ccccc2C(N)=O)c1`, the Inhibition is -0.32%.
The same measure, in the same setting: in the case of `CCn1c2ccccc2nc2cc3c(cc21)c(Cl)c(=O)c1ccccc13` it was -1.37%; in that of `Cc1ccc(NC(=S)NC(=O)c2ccccc2)cc1NC(=S)NC(=O)c1ccccc1`, -0.27%; in that of `CN1N=C/C(=C/NC(N)=O)C1=O`, 0.49%.
In the case of `O=C(Nc1ccc(Cl)c(Cl)c1)Nc1ccccc1O`, the Inhibition came out at 3.05%.
Same read-out and setting: in the case of `CC(=O)OCC1OC(COC(C)=O)(c2ccc(C)cc2)C(OC(C)=O)C1OC(C)=O` (stereo not given) it was -0.8%; in that of `Cc1ccc(NC(=O)N2CCCCC2)cc1NC(=O)N1CCCCC1`, 3.17%; in that of `Nc1nc(N)nc(-c2ccccc2-c2nc(N)nc(N)n2)n1`, 6.82%.
Take `O=C(O)CCC(=O)OCCN(Cc1ccc(Oc2ccc([N+](=O)[O-])cc2)cc1)C(=O)C(Cl)Cl`: the Inhibition amounted to 4.52%.
Still for that read-out and setting: then `COC1OC(CO)C(N=C(C)C)C1O` (stereo not given), with 0.83%; and `COc1cccc(/C=C2\CCc3ccccc3C2=O)c1`, with 9.78%; and `O/N=C(/c1ccccc1)c1ccc2c3c(cccc13)CC2`, with 11.2%.
With `Cc1nc(C(N)=O)nc2ccccc12`, the Inhibition worked out at 0.61%.
